Test results taken from PubChem BioAssay (NCATS).
Records with an inconclusive call do not appear. Values without a mark were called inactive. Active and inactive are the calls of the source. The call rests on the fitted dose curve; in most records, active means well fitted cell-killing curve with a large enough effect; inconclusive means small, poorly fitted or top-dose-only effect, or effect the other way; inactive means no such curve, though single readings can be large or run the other way. Non-standard residues stand in square brackets, D forms with d. Residues, ends and D or L forms follow the SMILES beside them. *: point of attachment. Nva = CCC[C@H](N)C(=O)O; Cbz = O=C(OCc1ccccc1)*

Test: qHTS of pediatric cancer cell lines to identify multiple opportunities for drug repurposing: Confirmatory screen for Saos-2 cells (AID 1347127); further: nearly all actives have a fitted effect of over 60% in size;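 on activity change, negative = cytotoxic: plate controls were DMSO for no effect and bortezomib for full effect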
Settings: Saos-2 osteosarcoma cell viability; series mostly up to 45.9 µM; activity change, negative = cytotoxic: at the top concentration
In short: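 Cells (500-1,000/well) in growth media were settled 5 h at 37 degrees C, then given compounds for 48 h. Viability was read as CellTiter-Glo luminescence. Primary runs used MIPE at 11 points (0.78 nM-46 µM) and NPC at 8 points (0.59 nM-46 µM); follow-ups used 11 points.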
Potency means the concentration at half of the fitted maximal effect.

Compound | Potency | activity change, negative = cytotoxic | outcome
Cc1ncc(-c2ccnc(Nc3ccc(S(C)(=O)=O)cc3)n2)n1C(C)C | 3690 nM (active) |  | 
O=C(C=CC=Cc1ccc2c(c1)OCO2)N1CCCCC1 |  | 1.22% | 
C[C@H](NCc1ccc2c(c1)nc(NC(=O)c1ccc(-c3cn[nH]c3)s1)n2CCc1ccccc1)C(C)(C)C | 1470 nM (active) |  | 
CCCCC(=O)O[C@]1(C(=O)CO)[C@@H](C)C[C@H]2[C@@H]3CCC4=CC(=O)C=C[C@]4(C)[C@@]3(F)[C@@H](O)C[C@@]21C |  | 7.54% | 
C[C@H]1[C@@H](OC(=O)CCC(=O)O)O[C@@H]2O[C@@]3(C)CC[C@@H]4[C@H](C)CC[C@@H]1[C@@]24OO3 | 1310 nM (active) |  | 
Cn1cc(CNCC2CCN(c3ncc(C(=O)NO)cn3)CC2)c2ccccc21 | 208 nM (active) |  | 
CC(C(C)N1CC(=O)NC(=O)C1)N1CC(=O)NC(=O)C1 (stereo not given) |  | -10.2% | 
CC[C@]12C=CCN3CC[C@@]4(c5cc([C@@]6(C(=O)OC)C[C@H]7C[C@@H](C(C)(F)F)CN(Cc8c6[nH]c6ccccc86)C7)c(OC)cc5N(C)[C@H]4[C@@](O)(C(=O)OC)[C@H]1OC(C)=O)[C@@H]32 |  | 6.16% | 
Oc1cc(-c2nc(-c3ccccc3)[nH]c2-c2ccncc2)ccc1Cl | 2610 nM (active) |  | 
O=S(=O)(O)CCSSCCS(=O)(=O)O |  | 0.739% | 
CC(C)N1[N]C(=C2C=c3cc(O)ccc3=N2)c2c(N)ncnc21 | 10400 nM (active) |  | 
COC(=O)[C@@H]1[C@H]2C[C@@H]3c4[nH]c5ccccc5c4CCN3C[C@@H]2CC[C@@H]1O |  |  | inactive
O=C1NC(=O)C(=Cc2ccc3nccc(-c4ccncc4)c3c2)S1 | 2930 nM (active) |  | 
Oc1ccc(-c2ccc(-c3cc(Nc4cccc(CNC5CC5)c4)n[nH]3)cc2)c(O)c1 | 9270 nM (active) |  | 
CNC(=O)c1ccc(Nc2cc(Nc3ccccc3S(=O)(=O)C(C)C)c3cc[nH]c3n2)nc1 | 5850 nM (active) |  | 
Cc1cnc(Nc2ccc(N3CCN(C)CC3)cc2)nc1Nc1cccc(S(=O)(=O)NC(C)(C)C)c1 | 3690 nM (active) |  | 
CCN(CC)CCNC(=O)c1c(C)[nH]c(C=C2C(=O)Nc3ccc(F)cc32)c1C | 26900 nM (active) |  | 
C=CC(=O)Nc1cccc(Nc2nc(NC3CCC(N(C)C)CC3)nc3c2ncn3C(C)C)c1 (stereo not given) | 1650 nM (active) |  | 
C=C1C(=CC=C2CCC[C@]3(C)[C@@H]([C@H](C)CCCC(C)(C)O)CC[C@@H]23)C[C@@H](O)C[C@@H]1O |  | -1.71% | 
CCC[C@@H](C=O)NC(=O)[C@H](CC(C)C)NC(=O)[C@H](CC(C)C)NC(=O)OCc1ccccc1 (Cbz-Leu-Leu-[Nva]-aldehyde) | 3290 nM (active) |  | 
CC(C)(O)Cn1c(NC(=O)c2ccc(-c3cn[nH]c3)s2)nc2cc(CN3CCOCC3)ccc21 | 585 nM (active) |  | 
COc1cccc2c1C(=O)c1c(O)c3c(c(O)c1C2=O)C[C@@](O)(C(=O)CO)C[C@@H]3O[C@H]1C[C@H](N)[C@@H](O)[C@H](C)O1 | 293 nM (active) |  | 
CC[C@@]1([C@@H]2O[C@@H]([C@H]3O[C@@](O)(CO)[C@H](C)C[C@H]3C)C[C@H]2C)CC[C@H]([C@]2(C)CC[C@]3(C[C@H](O)[C@@H](C)[C@@H]([C@@H](C)[C@@H](OC)[C@H](C)C(=O)O)O3)O2)O1 | 723 nM (active) |  | 
COc1ccc(C=Cc2cc(OC)c(OC)c(OC)c2)cc1NC(=O)[C@H](N)CO | 73.7 nM (active) |  | 
C[C@@]12C(=O)OC(=O)[C@@]1(C)C1CCC2O1 | 2610 nM (active) |  | 
